In paper PMC4336329 (PLoS ONE, 2015):
About 14,000 (4.5%) of roughly 310,000 compounds showed an effect of 50% or more. The effect is printed as a negative number. What follows is part of a selection rich in strong results, with near analogues and random picks from the rest.

molecular target: human ether-à-go-go-related gene (hERG) potassium channel (human, UniProt Q12809); assay: primary screen, population patch clamp on CHO cells stably expressing hERG; higher = less effect of the substance
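Further: peak tail current of the secondary pulse compared with the same well before compound.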

Chain of human ether-à-go-go-related gene (hERG) potassium channel (Q12809 whole entry, looked up): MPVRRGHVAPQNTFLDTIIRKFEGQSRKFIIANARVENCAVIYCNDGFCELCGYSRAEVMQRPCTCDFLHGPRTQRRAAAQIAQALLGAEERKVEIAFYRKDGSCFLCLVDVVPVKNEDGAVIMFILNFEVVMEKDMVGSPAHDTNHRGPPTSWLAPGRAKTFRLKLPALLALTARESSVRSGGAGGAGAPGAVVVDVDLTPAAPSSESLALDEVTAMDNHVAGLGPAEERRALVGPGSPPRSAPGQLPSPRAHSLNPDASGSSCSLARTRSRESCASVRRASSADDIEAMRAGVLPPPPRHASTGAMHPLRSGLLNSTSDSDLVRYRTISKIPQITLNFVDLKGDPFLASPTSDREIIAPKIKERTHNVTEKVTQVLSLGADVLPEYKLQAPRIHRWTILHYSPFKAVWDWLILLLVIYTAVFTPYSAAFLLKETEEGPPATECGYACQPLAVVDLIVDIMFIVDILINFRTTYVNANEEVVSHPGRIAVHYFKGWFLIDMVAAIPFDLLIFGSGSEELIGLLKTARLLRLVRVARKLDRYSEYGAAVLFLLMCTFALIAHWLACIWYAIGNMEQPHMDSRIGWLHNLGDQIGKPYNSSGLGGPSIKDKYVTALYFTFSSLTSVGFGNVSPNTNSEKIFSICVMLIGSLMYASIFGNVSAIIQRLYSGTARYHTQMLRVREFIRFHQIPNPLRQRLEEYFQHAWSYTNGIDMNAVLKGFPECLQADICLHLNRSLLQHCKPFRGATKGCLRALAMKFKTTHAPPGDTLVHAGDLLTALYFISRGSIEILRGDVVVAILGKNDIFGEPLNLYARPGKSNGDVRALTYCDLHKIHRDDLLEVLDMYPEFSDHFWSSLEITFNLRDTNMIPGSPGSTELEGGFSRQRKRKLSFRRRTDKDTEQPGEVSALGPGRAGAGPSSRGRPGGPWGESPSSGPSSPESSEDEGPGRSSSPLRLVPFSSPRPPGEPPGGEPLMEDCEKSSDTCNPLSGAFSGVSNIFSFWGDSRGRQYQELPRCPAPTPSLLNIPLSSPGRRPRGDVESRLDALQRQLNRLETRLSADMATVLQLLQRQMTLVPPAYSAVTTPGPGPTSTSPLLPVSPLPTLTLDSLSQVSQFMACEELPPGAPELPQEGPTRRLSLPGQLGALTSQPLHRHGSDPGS

Structure (SMILES)	hERG current change (%, negative = inhibition) at 10uM [%]
O=C(OCCOCCN=C1NS(=O)(=O)c2ccccc21)C1CC(=O)N(c2ccccc2)C1 (stereo not drawn)	13.1
Cc1ccc(S(=O)(=O)Nc2cc(C(=O)Nc3cc(C)cc(C)c3)ccc2Cl)cc1	-5.44
COC(=O)c1[nH]c2cc(OC)ccc2c1NC(=O)c1c(F)cccc1F	2.79
c1ccc(CN2CCN(Cc3c[nH]c4ccccc34)CC2)cc1	-30.2
COCCNC(=O)c1cccc(OC2CCN(Cc3ccc(Cl)c(F)c3)CC2)c1	-37.5
O=C(NCCS(=O)(=O)N1CCN(c2ccccc2)CC1)C1CC(=O)N(c2ccc(F)cc2)C1 (stereo not drawn)	-1.02
COc1ccc(N2CC(C(=O)Nc3ccccc3C(=O)NCc3ccco3)CC2=O)cc1 (stereo not drawn)	-42
COc1ccc2c(c1)C=C([C@@H]1C[C@H]3CN(c4ccccc4)C(=O)[C@]34CCCN14)CO2	-49.2
O=C(Nc1ccc(C(=O)NCCCN2CCN(c3ccc(F)cc3)CC2)cc1)C1=CSCCO1	-54
CCOc1ccc(C(=O)NC(=S)NCCCN2CCOCC2)cc1	-50.1
CCC(C)N(CC(=O)NCc1ccc(OC)cc1)C(=O)c1csnn1 (stereo not drawn)	-18.3
CCOC(=O)C1CCN(C(=O)c2cc3c(=O)n4ccccc4nc3s2)CC1	-6.6
COc1ccccc1CN(C)C(=O)c1ccc(COc2ccccc2)cc1	6.77
O=C(Cc1cccs1)N1CCN(c2ccc(F)cc2)CC1	-4.82
Cc1cc(C)c2nc(N(CCN(C)C)C(=O)c3ccc(S(=O)(=O)N(C)CC4CCCO4)cc3)sc2c1.Cl (stereo not drawn)	-43.6
O=c1c2ccccc2nc(-c2ccccc2)n1CCCN1CCOCC1	-20.4
COc1ccc(NC(=O)CSc2nc3c([nH]c4ccccc43)c(=O)n2C)cc1	0.41
CC1CC(C)CN(CCC(=O)Nc2ccc3c(c2)CCC3)C1.Cl (stereo not drawn)	-43.6
Cc1ccc(-n2nc3c(=O)n(C(C)C(=O)NCCC4=CCCCC4)nc(C)c3c2C)cc1 (stereo not drawn)	-51.4
Oc1cccc(C2c3[nH]c4ccccc4c3CCN2Cc2ccoc2)c1 (stereo not drawn)	-29.6
Nc1ccccc1SCc1ccccc1	-2.24
Cc1ccc(S(=O)(=O)N2CCN(C(=O)c3ccc(Br)o3)CC2)c(C)c1	-55
CCOCCCNCc1cn(-c2ccc(F)cc2F)nc1-c1ccccc1C	-48
CCOc1cc(-c2nc3ccccn3c2NCC2CCCO2)ccc1O (stereo not drawn)	-64.7
